PubChem BioAssay AID1159580 (chemical genetic matrix, 2015)
About 2,000 (36%) of roughly 5,500 compounds were called active. Roughly 18% stayed inconclusive and do not appear here. Rule as the data show it: active = normalized growth mostly below about 0.91 (no sharp cut-off); inconclusive = no clear call, values can overlap the other calls; inactive = mostly above about 0.92. The list shows a part of the results.

Assay: chemical genetic growth profiling, strain panel (AID 1159580);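 also: tested at 20 µM; growth read once vehicle control cultures reached saturation at 30 °C; 1 = growth at the plate median or of vehicle wells; lower values mean less growth of the strain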
Conditions: S. cerevisiae deletion strains, growth OD

Q: Which results are given for CC(C)(C)c1ccc(C(=O)Nc2ccc(C(F)(F)F)cc2)s1?
A: normalized growth (locus YAR019C, strain CDC15, active compounds read low): 0.985 (inactive); normalized growth (locus YBL105C, strain PKC1, active compounds read low): 0.991 (inactive); normalized growth (locus YBR135W, strain CKS1, active compounds read low): 0.994 (inactive); normalized growth (locus YBR136W, strain MEC1, active compounds read low): 0.972 (inactive); normalized growth (locus YBR160W, strain CDC28, active compounds read low): 0.984 (inactive); normalized growth (locus YDL017W, strain CDC7, active compounds read low): 0.997 (inactive); normalized growth (locus YDL028C, strain MPS1, active compounds read low): 0.967 (inactive); normalized growth (locus YDL101C, strain DUN1, active compounds read low): 1.01 (inactive); normalized growth (locus YDL108W, strain KIN28, active compounds read low): 0.972 (inactive); normalized growth (locus YDL132W, strain cdc53, active compounds read low): 0.988 (inactive); normalized growth (locus YDL214C, strain PRR2, active compounds read low): 0.952 (inactive); normalized growth (locus YDR052C, strain DBF4, active compounds read low): 0.996 (inactive); normalized growth (locus YDR054C, strain cdc34, active compounds read low): 0.989 (inactive); normalized growth (locus YDR226W, strain ADK1, active compounds read low): 0.976 (inactive); normalized growth (locus YDR477W, strain SNF1, active compounds read low): 0.952 (inactive); normalized growth (locus YER123W, strain YCK3, active compounds read low): 0.968 (inactive); normalized growth (locus YER133W, strain GLC7, active compounds read low): 0.977 (inactive); normalized growth (locus YFL009W, strain cdc4, active compounds read low): 0.976 (inactive); normalized growth (locus YFL029C, strain CAK1, active compounds read low): 0.987 (inactive); normalized growth (locus YFR003C, strain YPI1, active compounds read low): 0.999 (inactive); normalized growth (locus YFR019W, strain FAB1, active compounds read low): 0.972 (inactive); normalized growth (locus YFR028C, strain CDC14, active compounds read low): 0.985 (inactive); normalized growth (locus YGR040W, strain KSS1, active compounds read low): 0.954 (inactive); normalized growth (locus YGR052W, strain FMP48, active compounds read low): 1 (inactive); normalized growth (locus YGR092W, strain DBF2, active compounds read low): 0.966 (inactive); normalized growth (locus YHR030C, strain SLT2, active compounds read low): 0.821 (active); normalized growth (locus YHR079C, strain IRE1, active compounds read low): 0.963 (inactive); normalized growth (locus YHR082C, strain KSP1, active compounds read low): 0.991 (inactive); normalized growth (locus YHR205W, strain SCH9, active compounds read low): 0.92 (inactive); normalized growth (locus YIL147C, strain SLN1, active compounds read low): 0.989 (inactive); normalized growth (locus YJL095W, strain BCK1, active compounds read low): 0.957 (inactive); normalized growth (locus YJL128C, strain PBS2, active compounds read low): 0.943 (inactive); normalized growth (locus YJL157C, strain FAR1, active compounds read low): 0.976 (inactive); normalized growth (locus YJR016C, strain ILV3, active compounds read low): 0.996 (inactive); normalized growth (locus YJR066W, strain TOR1 (second series), active compounds read low): 0.967 (inactive); normalized growth (locus YJR066W, strain TOR1, active compounds read low): 0.929 (inactive); normalized growth (locus YKL048C, strain ELM1, active compounds read low): 0.988 (inactive); normalized growth (locus YKL067W, strain YNK1, active compounds read low): 0.944 (inactive); normalized growth (locus YKL101W, strain HSL1, active compounds read low): 0.935 (inactive); normalized growth (locus YKL193C, strain SDS22, active compounds read low): 0.986 (inactive); normalized growth (locus YKL203C, strain TOR2, active compounds read low): 1.05 (inactive); normalized growth (locus YLR113W, strain HOG1, active compounds read low): 0.863 (inactive); normalized growth (locus YLR133W, strain CKI1, active compounds read low): 0.971 (inactive); normalized growth (locus YLR403W, strain SFP1, active compounds read low): 0.974 (inactive); normalized growth (locus YML070W, strain DAK1, active compounds read low): 0.944 (inactive); normalized growth (locus YMR001C, strain CDC5, active compounds read low): 0.995 (inactive); normalized growth (locus YMR205C, strain PFK2 (second series), active compounds read low): 0.975 (inactive); normalized growth (locus YMR277W, strain FCP1, active compounds read low): 0.966 (inactive); normalized growth (locus YNL006W, strain LST8, active compounds read low): 0.981 (inactive); normalized growth (locus YNL020C, strain ARK1, active compounds read low): 0.973 (inactive); normalized growth (locus YNL161W, strain CBK1, active compounds read low): 0.985 (inactive); normalized growth (locus YNL183C, strain NPR1, active compounds read low): 1.01 (inactive); normalized growth (locus YNL207W, strain RIO2, active compounds read low): 0.991 (inactive); normalized growth (locus YNL222W, strain SSU72, active compounds read low): 0.988 (inactive); normalized growth (locus YNL307C, strain MCK1 (second series), active compounds read low): 0.99 (inactive); normalized growth (locus YOL078W, strain AVO1, active compounds read low): 0.989 (inactive); normalized growth (locus YOL136C, strain PFK27, active compounds read low): 0.939 (inactive); normalized growth (locus YOR061W, strain CKA2, active compounds read low): 1 (inactive); normalized growth (locus YOR119C, strain RIO1, active compounds read low): 0.993 (inactive); normalized growth (locus YOR231W, strain MKK1, active compounds read low): 0.925 (inactive); normalized growth (locus YOR329C, strain SCD5, active compounds read low): 0.999 (inactive); normalized growth (locus YPL031C, strain PHO85, active compounds read low): 0.977 (inactive); normalized growth (locus YPL153C, strain RAD53, active compounds read low): 0.951 (inactive); normalized growth (locus YPL204W, strain HRR25, active compounds read low): 0.951 (inactive); normalized growth (locus YPL209C, strain IPL1, active compounds read low): 0.991 (inactive); normalized growth (locus YPL256C, strain CLN2, active compounds read low): 0.899 (inactive); normalized growth (locus YPR025C, strain CCL1, active compounds read low): 1 (inactive); normalized growth (locus YPR106W, strain ISR1, active compounds read low): 0.98 (inactive); normalized growth (locus YPR111W, strain DBF20, active compounds read low): 0.955 (inactive); normalized growth (strain NNK1, active compounds read low): 0.98 (inactive); normalized growth (strain TSCII, active compounds read low): 0.983 (inactive)
